Source: PubChem BioAssay (National Center for Advancing Translational Sciences (NCATS))
BRCA1 expr act = BRCA1 expression activation; AID 624202; MCF7-BRCA1-FFLuc reporter, luminescence, 48 h; response scale: scaled: vehicle 0%, 10 µM genistein 100%; Potency, µM (top dose mostly 46.1 µM), actives largely listed as activators; hit rate 1.1% among 380,000; note: nearly all actives have a fitted effect of over 80% in size
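Luminescence from a BRCA1-driven firefly luciferase in MCF7 cells was read after 48 h compound exposure at 37 C. Data normalized against DMSO and a 10microM genistein activation control, then curve-fitted across the titration.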
GoLoco inh red = blocks human Gai1 binding to RGS12 GoLoco peptide, red readout; P63096; Gai1:RGS12 GoLoco peptide FP, rhodamine, 10 min; Potency, µM (highest dose often 61.6 µM), actives largely listed as inhibitors; hit rate 0.44% among 230,000; AID 880; active = well fitted inhibition curve with a large enough effect, not every such curve was filed as active; inactive = no such curve, though single readings can be large or run the other way; note: nearly all actives have a fitted effect of over 30% in size
ERG-DNA inh = ERG Ets/DNA interaction inhibition. P11308. fluorescence polarization, His-ERG Ets domain / labelled DNA. Potency, µM (top dose mostly 76.9 µM), hits mostly inhibitors. hit rate 0.028% among 370,000; active = well fitted inhibition curve with a large enough effect in the polarisation, with a control signal flat; inconclusive = small, poorly fitted or top-dose-only effect, or effect the other way, or a change in a side signal; inactive = no such curve, though single readings can be large or run the other way; the % refers to the polarisation;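 note: polarization taken with two DNA probes labelled with fluorescein and Texas red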
Target sequence (P11308 whole entry, looked up, the tested form may be a part): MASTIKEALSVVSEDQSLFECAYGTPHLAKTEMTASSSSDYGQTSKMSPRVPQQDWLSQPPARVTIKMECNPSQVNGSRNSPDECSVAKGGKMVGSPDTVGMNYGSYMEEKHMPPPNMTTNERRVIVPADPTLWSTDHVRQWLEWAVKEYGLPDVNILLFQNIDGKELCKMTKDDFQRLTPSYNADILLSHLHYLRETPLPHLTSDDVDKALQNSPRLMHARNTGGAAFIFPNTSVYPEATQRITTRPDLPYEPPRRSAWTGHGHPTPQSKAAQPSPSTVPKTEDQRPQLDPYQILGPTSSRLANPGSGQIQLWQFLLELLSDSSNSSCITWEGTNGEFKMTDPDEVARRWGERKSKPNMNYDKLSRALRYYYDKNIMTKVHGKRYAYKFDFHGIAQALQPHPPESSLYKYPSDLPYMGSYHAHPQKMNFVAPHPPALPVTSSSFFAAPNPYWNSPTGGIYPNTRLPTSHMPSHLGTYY
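His-tagged ERG Ets domain (1 uM in the protein solution; 300mM KCl, 50mM Tris-HCl, 1mM EDTA, 1mM DTT, pH 7.5) received compound, then a probe mix of 5 nM fluorescein-DNA and 100nM Texas-615-DNA. Fluorescence polarization was read for both dyes.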
Apoferritin bind = candidate novel general anesthetic via apoferritin binding; hit rate 0.074% among 350,000; Potency, µM (titrated, usually from 77.5 µM), most hits filed as inhibitors; apoferritin/1-aminoanthracene competitive binding, fluorescence; AID 485281; note: nearly all actives have a fitted effect of over 20% in size
Target sequence (P02791 2-175 limits assumed): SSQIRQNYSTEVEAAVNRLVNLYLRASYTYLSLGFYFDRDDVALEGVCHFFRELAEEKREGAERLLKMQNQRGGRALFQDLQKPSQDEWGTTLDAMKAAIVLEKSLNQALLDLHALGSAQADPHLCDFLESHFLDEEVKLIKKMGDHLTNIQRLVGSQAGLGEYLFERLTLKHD
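Horse-spleen apoferritin (10 uM) was mixed with 50% saturated 1-aminoanthracene in PBS, exposed to compounds for 10 min at room temperature, and read for fluorescence (ex 380 nm, em 535 nm). Competitive displacement was fitted with a four-parameter Hill equation.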
Hits are given with their value; [ ] = dose if it differs, or a comment. Hits are enriched below; roughly 1.2% of the tested compounds scored in any of these assays. Unless noted, calls come from the whole dose curve; as a rule, active = well fitted curve in the direction sought with a large enough effect; inconclusive = small, poorly fitted or top-dose-only effect, or another doubt; inactive = no such curve, though single readings can be large; an effect the other way counts as inactive or inconclusive.

What do the screens show for `COC(=O)c1ccc(C23CC2(C(NP(=O)(c2ccccc2)c2ccccc2)c2ccccc2)C3)cc1` (stereo not given)?
GoLoco inh red: 1.41µM; Apoferritin bind: inconclusive

What do the screens show for `CC[C@H](C)N`?
Apoferritin bind: inactive

What do the screens show for `COc1cc(C(F)(F)F)ccc1C(=O)NCCc1ccco1`?
BRCA1 expr act: 6.3µM; ERG-DNA inh: inactive; Apoferritin bind: inactive

Results for COc1cccc(C(=O)Nc2ccccc2)c1 ?
BRCA1 expr act: inconclusive; GoLoco inh red: inactive; ERG-DNA inh: inactive; Apoferritin bind: inactive

How did C/C(=N\NC(=O)C1CC1)c1ccc(C)c(C)c1 do in these assays?
BRCA1 expr act: 10µM; ERG-DNA inh: inactive; Apoferritin bind: inactive

How did C/C(=N\NC(=O)c1c(Br)cnn1C)c1ccc(NC(=O)c2ccc(F)cc2)cc1 do in these assays?
BRCA1 expr act: 7.9µM; GoLoco inh red: inactive; ERG-DNA inh: inactive; Apoferritin bind: inactive

How did O=C(CCCC(=O)c1ccc(F)cc1)c1ccc(F)cc1 do in these assays?
BRCA1 expr act: 2.51µM; ERG-DNA inh: inactive; Apoferritin bind: inactive

Results for Brc1ccc(-c2noc(COc3ccc4c(c3)CCC4)n2)o1 ?
BRCA1 expr act: inactive; GoLoco inh red: inactive; ERG-DNA inh: inactive; Apoferritin bind: inactive

How did Cc1ccc(C(=O)O/N=C(\N)c2cccc([N+](=O)[O-])c2)cc1 do in these assays?
BRCA1 expr act: 3.2µM; GoLoco inh red: inactive; ERG-DNA inh: inactive; Apoferritin bind: inactive

Results for Cc1ccc(N/N=C/c2ccncc2)cc1 ?
BRCA1 expr act: 6.31µM; ERG-DNA inh: inactive; Apoferritin bind: inactive

What do the screens show for `CC(C)C(=O)N1CCN(c2nc3ccc(Cl)cc3s2)CC1`?
BRCA1 expr act: 5.01µM; ERG-DNA inh: inactive; Apoferritin bind: inactive

Results for Cc1ccc(C2C=C(c3ccc(Cl)cc3)Nc3nc(NC(=O)c4ccco4)nn32)cc1 (stereo not given) ?
ERG-DNA inh: inactive; Apoferritin bind: inactive

How did COc1ccc(-c2nc(C#N)c(NCc3ccco3)o2)cc1 do in these assays?
BRCA1 expr act: 8.9µM; GoLoco inh red: inactive; ERG-DNA inh: inactive; Apoferritin bind: inactive

Results for CCCCc1nc2c(c3c1C[C@H](C)OC3)CN(C(=O)c1ccco1)CC2 ?
GoLoco inh red: inactive[14.2 µM]

Results for COc1ccc2c(c1)CC[C@@H]1[C@@H]2CC[C@]2(C)[C@@H](NCCCCCCN3C(=O)C=CC3=O)CC[C@@H]12 ?
GoLoco inh red: inactive; Apoferritin bind: inactive

What do the screens show for `COc1cccc(/C(C)=N/N=C(\C)c2cccc(OC)c2)c1`?
BRCA1 expr act: 3.16µM; ERG-DNA inh: inactive; Apoferritin bind: inconclusive

How did O=C(Nc1ccccc1)Nc1ccccc1 do in these assays?
BRCA1 expr act: inconclusive; GoLoco inh red: inactive; ERG-DNA inh: inactive; Apoferritin bind: inactive

Results for O=C(O)c1cc(NC(=O)c2ccccc2F)cc(NC(=O)c2ccccc2F)c1 ?
BRCA1 expr act: inactive; ERG-DNA inh: inactive; Apoferritin bind: inactive

What do the screens show for `Cc1cc(C)cc(NC(=O)COC(=O)CCCC2=NS(=O)(=O)c3ccccc3N2)c1`?
BRCA1 expr act: inactive; GoLoco inh red: inactive; ERG-DNA inh: inactive; Apoferritin bind: inactive

Results for CSc1ccc(/C=C2\C=Cc3ccccc32)cc1 ?
BRCA1 expr act: inactive

How did O=C(O)c1ccccc1NS(=O)(=O)c1ccc2ccccc2c1 do in these assays?
BRCA1 expr act: 13µM; ERG-DNA inh: inactive; Apoferritin bind: inactive

What do the screens show for `O=[N+]([O-])c1ccccc1S(=O)(=O)NCCC1=CCCCC1`?
BRCA1 expr act: inactive; GoLoco inh red: inactive; ERG-DNA inh: inactive; Apoferritin bind: 10µM

What do the screens show for `COc1ccccc1OCCNC(=O)c1ccc2c(c1)CCC2`?
BRCA1 expr act: 11µM; ERG-DNA inh: inactive; Apoferritin bind: inactive

Results for COc1ccc(CCNC(=O)c2cccs2)cc1 ?
BRCA1 expr act: 10µM; ERG-DNA inh: inactive; Apoferritin bind: inactive

How did CC1CCN(C(=O)c2cc3ccccc3o2)CC1 do in these assays?
BRCA1 expr act: 11.2µM; GoLoco inh red: inactive; ERG-DNA inh: inactive; Apoferritin bind: inactive

How did CCCC(=O)Nc1ccc(C(=O)Nc2cccc(OC)c2)cc1 do in these assays?
BRCA1 expr act: inactive; GoLoco inh red: inactive; ERG-DNA inh: inactive; Apoferritin bind: inactive

Results for O=C(CCc1nnc(-c2ccc(-c3ccccc3)cc2)o1)N1CCCCC1 ?
BRCA1 expr act: inactive; GoLoco inh red: inactive; ERG-DNA inh: inactive; Apoferritin bind: inactive

How did COCCSc1nnc(NC(=O)C(C)(C)C)s1 do in these assays?
BRCA1 expr act: 5.6µM; GoLoco inh red: inactive; ERG-DNA inh: inactive; Apoferritin bind: inactive

How did Fc1ccc2cnc(C3=CCCCC3)cc2c1 do in these assays?
BRCA1 expr act: inactive; ERG-DNA inh: inactive

What do the screens show for `O=C(C[n+]1cc(-c2ccccc2)n2c1CCCCC2)c1ccc(Cl)cc1`?
BRCA1 expr act: inactive; GoLoco inh red: inactive; ERG-DNA inh: inactive; Apoferritin bind: inactive

How did CCOC(=O)c1c(C)[nH]c(N=Nc2ccc(OC)cc2)c1C do in these assays?
BRCA1 expr act: 6.31µM; GoLoco inh red: inactive; ERG-DNA inh: inactive; Apoferritin bind: inactive

What do the screens show for `O=S(=O)(c1cccc(F)c1)N1CCN(c2nc(-c3cccs3)nc3ccccc23)CC1`?
BRCA1 expr act: inactive

How did CC(C)Cc1ccc(/C=C/C(=O)NC2CC2)cc1 do in these assays?
BRCA1 expr act: 5.6µM; GoLoco inh red: inactive; ERG-DNA inh: inactive; Apoferritin bind: inactive

Results for Cc1oc2cc(O)ccc2c(=O)c1-c1ccccc1 ?
BRCA1 expr act: inactive; GoLoco inh red: inactive; ERG-DNA inh: inactive; Apoferritin bind: inactive

Results for COc1ccccc1CCNC(=O)Cc1c(C)c2c(cc(C)c3c(C)coc32)oc1=O ?
ERG-DNA inh: inactive; Apoferritin bind: inactive

Results for N/C(=N/OC(=O)c1ccccc1F)c1nonc1N ?
BRCA1 expr act: inconclusive; GoLoco inh red: inactive; ERG-DNA inh: inactive; Apoferritin bind: inactive

What do the screens show for `O=C(c1ccco1)N1CCCC(Nc2ccc3c(c2)OCCO3)C1` (stereo not given)?
BRCA1 expr act: 8.9µM; ERG-DNA inh: inactive; Apoferritin bind: inconclusive

How did CC(=O)c1ccccc1NC(=O)c1ccc(N2CCCC2=O)cc1 do in these assays?
BRCA1 expr act: 7.94µM; ERG-DNA inh: inactive

Results for COC(=O)C1=C(C(=O)OC)[C@@H]2N(C)c3ccccc3[C@@]23C[C@@H](C(=O)OC)N(S(=O)(=O)c2ccc(C)cc2)C3=N1 ?
GoLoco inh red: inactive[14.2 µM]

Results for NC(C(=O)O)(c1ccc(P(=O)(O)O)cc1)C1CC1 (stereo not given) ?
GoLoco inh red: inactive; Apoferritin bind: inactive

How did CCc1ccc(OCC(=O)N(Cc2ccco2)Cc2ccccc2Cl)cc1 do in these assays?
ERG-DNA inh: inactive; Apoferritin bind: inactive

What do the screens show for `O=[N+]([O-])c1nc2ccccc2[nH]1`?
BRCA1 expr act: inactive; ERG-DNA inh: inactive

How did C=C1NN(Cc2ccccc2)C(=O)N1c1ccc(OCc2ccccc2)cc1 do in these assays?
BRCA1 expr act: inactive
